High-throughput results from PubChem.
DT40 TDP1 CPT – growth inhibition of DT40 Tdp1-/-;hTDP1 cells with camptothecin (screen for TDP1 inhibitors). 12% of 420,000 active. Potency, µM (titrated, usually from 46.2 µM), for the others: at the highest dose activity change, negative = growth inhibition, hits mostly inhibitors. AID 686979. chicken DT40 Tdp1-/-;hTDP1 cells + 20 nM CPT, ATP luminescence, 48 h; note: potency is the fitted concentration of half-maximal effect; nearly all actives have a fitted effect of over 55% in size
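Cell growth measured by CellTiter-Glo luminescence after a minimum 48 h, 37 C compound exposure with 20 nM CPT in Tdp1-knockout DT40 cells stably expressing hTDP1, seeded 400/well; qHTS titration format.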
ELG1 DNA repair – blocks ELG1-dependent DNA repair in HEK293T cells; HEK293T ELG1-luciferase reporter, luminescence, 16 h; DNA damage induced by 5-fluorouridine; Potency, µM (doses to about 46.1 µM), without a hit: at the top dose activity change, negative = inhibition, most hits filed as inhibitors; 2.3% of 330,000 active; AID 504467; note: potency is the fitted concentration of half-maximal effect; nearly all actives have a fitted effect of over 55% in size
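DMSO vehicle served as the neutral condition. Each well held 2,000 cells given 5-fluorouridine plus compound; after 16 hr at 37 °C/5% CO2, ONE-Glo was added and luciferase measured 30 min later.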
IL-1B inflam inh – inflammasome signaling inhibition, IL-1 beta readout | AID 743279 | activity change, % at 57.5 µM | THP-1 LPS/ATP IL-1B secretion, AlphaLISA, 16 h; stronger effect = lower value | 4.7% of 360,000 active; in the data active = activity change below about -50%; inconclusive = mostly about -30% to -49%
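THP-1 cells pretreated 1 hr with compounds (up to 57.5 uM final), then stimulated with LPS (250 ng/mL final) plus ATP (1.25 mM final); secreted IL-1B measured by AlphaLISA after 16 hr, decreased signal indicating inhibition.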
TDP1 cell noCPT – qHTS for Inhibitors of human tyrosyl-DNA phosphodiesterase 1 (TDP1): qHTS in cells in absence of CPT | DT40 Tdp1-/- hTDP1 cells, no CPT, ATP luminescence, 48 h | Potency, µM (doses to about 46.2 µM), inactives show at the highest dose activity change, negative = growth inhibition, hits mostly inhibitors | 15% of 420,000 active; note: potency is the fitted concentration of half-maximal effect; nearly all actives have a fitted effect of over 55% in size
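Chicken DT40 Tdp1-/- cells complemented with human TDP1, screened without camptothecin (DMSO vehicle only), 400 cells/well. Compounds pin-transferred, cells incubated at 37 °C for at least 48 hr. Growth read as ATP-dependent luminescence (CellTiter-Glo, 30 min at RT).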
Giardia kill – Giardia lamblia killing. Giardia lamblia trophozoite viability. activity change, % at 7.66 µM, hits read low. 0.15% of 340,000 active; in the data active = activity change below about -80%; inconclusive = between about -30% and that limit;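 note: parasites exposed to compound for two days anaerobically before the ATP read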
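Killing of trophozoites was scored by loss of ATP luminescence after a 48 hrs anaerobic exposure to compounds at 37 deg C, using 100 cells per well.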
TDP1 inh – blocks human tyrosyl-DNA phosphodiesterase 1 | recombinant TDP1, AlphaScreen DNA substrate cleavage | 0.28% of 350,000 active | Potency, µM (series often up to 130 µM), for the others: top-dose activity change, negative = inhibition, most hits filed as inhibitors | Q9NUW8 | AID 485290; note: potency is the fitted concentration of half-maximal effect; nearly all actives have a fitted effect of over 40% in size
Target sequence (Q9NUW8 whole entry, looked up): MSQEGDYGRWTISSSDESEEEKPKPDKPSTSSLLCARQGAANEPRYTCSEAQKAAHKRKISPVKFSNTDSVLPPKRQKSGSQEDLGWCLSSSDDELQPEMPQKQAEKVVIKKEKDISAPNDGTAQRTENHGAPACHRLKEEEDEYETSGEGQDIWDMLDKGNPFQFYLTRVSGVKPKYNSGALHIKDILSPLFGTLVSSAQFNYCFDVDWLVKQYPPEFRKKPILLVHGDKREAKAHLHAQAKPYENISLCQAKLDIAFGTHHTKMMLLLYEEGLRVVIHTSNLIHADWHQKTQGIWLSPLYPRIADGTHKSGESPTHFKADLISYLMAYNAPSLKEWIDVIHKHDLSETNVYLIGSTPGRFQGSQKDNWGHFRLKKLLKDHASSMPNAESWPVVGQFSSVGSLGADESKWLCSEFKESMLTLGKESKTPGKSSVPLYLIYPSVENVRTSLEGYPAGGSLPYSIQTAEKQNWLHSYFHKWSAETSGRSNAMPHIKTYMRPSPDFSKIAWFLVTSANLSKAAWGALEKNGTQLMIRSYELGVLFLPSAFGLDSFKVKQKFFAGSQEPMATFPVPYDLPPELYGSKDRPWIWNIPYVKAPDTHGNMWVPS
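Tdp1 1 nM final; 15 min RT w/ cpd; substrate 15 nM, 5 min; beads 10 ug/ml, 10 min; AlphaScreen read. Neg ctrl: no enzyme.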
Starred values were filed as active, the others as inactive; ? = inconclusive; . = no result given; ! = a repeat was not active; [ ] = remark or other dose. Only some compounds are listed: those with a hit (about 19% of all), similar ones and a draw of the others. Unless noted, calls come from the whole dose curve; as a rule, active = well fitted curve in the direction sought with a large enough effect; inconclusive = small, poorly fitted or top-dose-only effect, or another doubt; inactive = no such curve, though single readings can be large; an effect the other way counts as inactive or inconclusive. % is set by controls: 0 for no effect and ±100 for the full control effect.

SMILES	DT40 TDP1 CPT	ELG1 DNA repair	IL-1B inflam inh	TDP1 cell noCPT	Giardia kill	TDP1 inh
CN(C)c1ccc(N=Nc2ccccc2C(=O)OCC(=O)N(C)c2ccccc2)cc1	21µM*	13µM*	-3	?	-28	3%
C/C(=N\NC(=O)c1cc(C2CC2)nc2ccccc12)c1ccc(O)cc1O	6.5µM*	?	147	5.2µM*	10	4%
CC(=O)Oc1ccc2oc(C)c(C(=O)N3CCOCC3)c2c1	-7%	3%	6	-11%	10	2%
Cc1noc(C)c1COC(=O)c1cc(F)c(F)cc1Cl	-3%	25%	-2	-3%	-22	2%
CCCC1CCc2c(sc(N)c2C(N)=O)C1 (stereo not given)	16µM*	-2%	-9	21µM*	3	4%
Cc1cccc(NC(=O)c2oc3ccccc3c2NC(=O)c2cc(=O)c3ccc(C)cc3o2)c1	10%	.	.	0%	.	4%
Cc1cc(C)n2nc3nc(N4CCCCC4)nc(-c4ccco4)c3c2n1	15µM*	?	7	21µM*	-1	-4%
COc1cc(-c2cc3nc(NCc4cccc(Cl)c4)ccn3n2)cc(OC)c1OC	6.5µM*	.	18	5.2µM*	.	.
Cc1ccc(-c2ccc(/C=C3/NC(=O)NC3=O)o2)cc1[N+](=O)[O-]	?	-29%	-8	21µM*	-2	0%
COc1ccc(COc2ncnc3ccc(Br)cc23)cc1F	-5%	13%	-65*	-29%	-14	-3%
Clc1cccc(OCCCN2CCCC2)c1Cl	-25%	-15%	-13	?	17	-11%
Cc1ccc(C(=O)N2CCN(c3ccc(C(F)(F)F)cn3)CC2)cc1	-28%	6%	0	?	5	-2%
CCC(C)NC(=O)CSc1nc2c(sc3ccccc32)c(=O)n1CCc1ccccc1 (stereo not given)	-22%	.	.	-28%	.	5%
O=C(N/N=C/c1cccs1)c1[nH]ncc1Br	-11%	?	?	0%	5	0%
Clc1ccc(N2CCN(Cc3nnc(-c4ccc5c(c4)OCO5)o3)CC2)cc1	?	.	.	18µM*	.	0%
Cc1cccc(OCC(=O)Nc2cccc3cccnc23)c1C	.	.	.	.	.	-2%
O=C1c2ccccc2C(=O)N1c1noc2ccccc12	.	.	.	.	.	1%
CC(=O)Nc1ccc(S(=O)(=O)NC2CC2)cc1	-4%	-14%	10	-8%	10	.
COC(=O)c1ccc(OCC2c3cc(OC)c(OC)cc3CCN2C(=O)Cc2ccccc2)cc1 (stereo not given)	?	.	.	16µM*	.	8%
Cc1cccc(-n2ncc3c2CCCC3NC(=O)CCc2cccnc2)c1C (stereo not given)	?	?	21	?	1	1%
Cc1ccc(CNc2ncnc3sc(C(=O)N4CCCC(C(N)=O)C4)c(C)c23)o1 (stereo not given)	-12%[9.04 µM]	.	.	-21%	.	.
CCOc1cc(/C=N/NC(=O)C(C)Sc2ccccc2)ccc1O (stereo not given)	-16%	-3%	0	?	-2	-6%
NC(=O)CC(NC(=O)c1ccccc1)c1ccc(N2CCN(c3ccc(F)cc3)CC2)c([N+](=O)[O-])c1 (stereo not given)	18µM*	?	-12	8.2µM*	1	.
Cc1ccc2nc3n(c(=O)c2c1)-c1cc2ccccc2cc1C(=O)NC3Cc1ccccc1 (stereo not given)	23µM*	.	8	16µM*	.	.
COc1ccc(NC(=O)CN(C)C(=O)c2ccc3[nH]c4c(c3c2)CC(C)CC4)cc1 (stereo not given)	-19%	?	?	23µM*	7	0%
SMILES	DT40 TDP1 CPT	ELG1 DNA repair	IL-1B inflam inh	TDP1 cell noCPT	Giardia kill	TDP1 inh
Cn1c(N)c(C(=O)CSc2nnc(Cc3cccs3)n2C2CC2)c(=O)n(C)c1=O	-12%	24%	1	-14%	-3	0%
CN1CC(c2ccc(Cl)c(Cl)c2)[C@@]2(COc3ccccc3C2=O)[C@@]12C(=O)Nc1ccccc12 (stereo not given in full)	18µM*	-7%	-12	?	-11	2%
O=C(NC1CCCCC1)c1ccc(-n2cncn2)c([N+](=O)[O-])c1	0%	-6%	13	-27%	-13	1%
CC[C@H](C)[C@H](NC(=O)[C@H](Cc1ccc(O)cc1)NC(=O)[C@H](Cc1cnc[nH]1)NC(=O)[C@H](CCCNC(=N)N)NC(=O)[C@H](CC(C)C)NC(=O)[C@H](C)NC(=O)[C@H](CO)NC(=O)[C@H](Cc1ccc(O)cc1)NC(=O)[C@H](Cc1ccc(O)cc1)NC(=O)[C@H](CCCNC(=N)N)NC(=O)[C@H](C)NC(=O)[C@H](CCSC)NC(=O)[C@H](CC(=O)O)NC(=O)[C@H](CCC(=O)O)NC(=O)[C@H](C)NC(=O)[C@@H]1CCCN1)C(=O)N[C@@H](CC(N)=O)C(=O)N[C@@H](CC(C)C)C(=O)N[C@H](C(=O)N[C@H](C(=O)N[C@@H](CCCNC(=N)N)C(=O)N[C@@H](CCC(N)=O)C(=O)N[C@@H](CCCNC(=N)N)C(=O)N[C@@H](Cc1ccc(O)cc1)C(N)=O)[C@@H](C)O)[C@@H](C)CC	.	.	.	.	.	12%
CC(=O)c1cccc(NC(=O)c2sc(-n3nc(C)c(CCC(C)C)c3C)nc2C)c1	13µM*	.	.	?	.	-7%
COC(=O)c1ccccc1NC(=O)C1CCCN(c2nnc(-n3cccc3)s2)C1 (stereo not given)	16µM*	?	-15	21µM*	?	8%
O=C(Nc1ccc(Cl)cn1)c1ccccc1SCc1ccccc1	-27%	-14%	-2	-16%	-8	-3%
Cc1ccc(NC(=O)c2ccc(NS(=O)(=O)/C=C/c3ccccc3)cc2)nc1	-19%	-7%	?	-16%	4	5%
O=c1c(-c2ccccc2)nc2cnc(N3CCOCC3)nc2n1C1CC1	-8%	.	.	5%	.	.
COc1cc(N(C(=O)Cc2cccs2)C(C(=O)NC2CCCCC2)c2ccc(C)cc2)ccc1-n1cnnn1 (stereo not given)	21µM*	27%	1	13µM*	6	3%
CC1CC(C)CN(C(=O)c2ccc3c(c2NCCO)C(=O)c2ccccc2C3=O)C1 (stereo not given)	29µM*	?	-23	23µM*	3	11%
CC(C)Sc1nnc2n(CCc3ccccc3)c(=O)c3c4c(sc3n12)COC(C)(C)C4	23µM*	.	9	21µM*	-9	.
Cn1c(=O)c2c(SCc3cccnc3)nc(CC(C)(C)C)nc2n(C)c1=O	15µM*	?	17	18µM*	-12	1%
N#Cc1c(F)cccc1N1CCN(Cc2ccc3c(c2)OCO3)CC1	16µM*	?	-14	?	-16	0%[0.0935 µM]
O=S(=O)(c1ccc(Br)s1)N1CCC(Cc2ccccc2)CC1	14µM*	5%	-3	?	4	-4%
Cc1cc2cc(C(=O)N3CCc4c([nH]c5ccccc45)C3c3ccccn3)ccc2o1 (stereo not given)	?	?	-25	18µM*	3	12%
N/C(=N\OC(=O)c1ccc2c(c1)OCO2)c1cccnc1	-23%	?	6	-24%	-1	-1%
C/C(=N/Nc1nc(C)cc(C)n1)c1ccc(Br)cc1	?	?	2	?	7	.
CN1C(=O)N(C)C2=NNC=NC2(O)C1=O (stereo not given)	3%[9.04 µM]	.	.	2%[9.04 µM]	.	.
CCCOc1ccc(C(F)(F)F)cc1NC(=O)C1CC(=O)N(Cc2ccco2)C1 (stereo not given)	-23%	-7%	-3	?	-11	3%
COc1cc(NC(=O)c2cc3ccccc3cc2OC)ccc1NC(=O)c1cccs1	23µM*	15µM*	-69*	13µM*	18	0%
C=CCc1ccccc1OCC(O)CN1CCN(Cc2ccc3c(c2)OCO3)CC1 (stereo not given)	16µM*!	-28%	-20	?	-10	4%
CC1CCC(C(=O)NNC(=O)c2cc(-c3ccco3)[nH]n2)CC1 (stereo not given)	18µM*	2%	-4	16µM*	-13	0%
